Experiment [1] in a line: Nuclear factor erythroid 2-related factor 2/antioxidant responsive element (Nrf2/ARE) small molecule agonists: luciferase reporter gene qHTS assay in human keratinocytes (AID 1919969; note: nearly all actives have a fitted effect of over 35% in size; note: potency is the fitted concentration of half-maximal effect). (In a reporter assay the amount or activity of a reporter protein is the signal.)
The target of experiment [2] is Gonadotropin-releasing hormone receptor (Homo sapiens) (UniProt P30968). Nature of the experiment: Human gonadotropin-releasing hormone receptor (GnRHR) small molecule agonists, calcium flux assay in GnRHR-HEK293 cells (AID 1920063). Note: nearly all actives have a fitted effect of over 35% in size. In outline: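 GnRHR-HEK293, 1500 cells/well, 18 h 37 C/5% CO2; Ca dye 1 h 37 C; cpd pinned (DMSO), agonist mode; kinetic FL 480/540, 3 min, 1 s reads; 15 conc, n=3.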
For orientation: Calcium flux is commonly read through the fluorescence of an indicator in the cells.

Experiment [3] is described as follows: G protein-coupled receptor (GPCR) small molecule agonists, calcium flux assay: HEK293 wild type cell line counter screen (AID 1920065). The procedure, abridged:
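Kinetic fluorescence at Ex/Em 480/540, recorded every second over 3 min, served as the read-out after compound addition. Each compound was tested at 15 concentrations in triplicate on cells pre-loaded with calcium dye for 1 h.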

The nature of experiment [4]: p53 small molecule agonists, cell-based qHTS assay with human liver microsomes: qHTS cell viability counter screen (AID 1963579). Note: nearly all actives have a fitted effect of over 45% in size. In outline: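 p53RE-bla cells, 4,000/well, dosed 5 hours after plating, with human liver microsomes (0.5 mg/mL final) plus NADPH (0.5 mg/mL final), 16 hours at 37 C. Viability read as CellTiter-Glo luminescence after 30 min at room temperature.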
In general terms: In qHTS, concentration-response curves come from the screen itself.

Experiment [5] can be described thus: p53 small molecule agonists, cell-based qHTS assay with rat liver microsomes: qHTS cell viability counter screen (AID 1963580). Note: nearly all actives have a fitted effect of over 45% in size. The procedure, abridged:
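Viability is assessed in parallel with the p53 reporter read: HCT-116 p53RE-bla cells receive compounds plus rat microsomes and NADPH (0.5 mg/mL final apiece), incubate 16 h at 37 C, and then CellTiter-Glo luminescence is recorded.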

Experiment [6] is described as follows: p53 small molecule agonists, cell-based qHTS assay: qHTS cell viability counter screen (AID 1963581). Note: nearly all actives have a fitted effect of over 45% in size. In outline: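 HCT-116 p53RE-bla cells, 4,000/well, plated 5 h before compound pin transfer; 16 h at 37 C; bla substrate 2 h RT; then CellTiter-Glo, 30 min RT, luminescence.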
A short description of experiment [7]: p53 small molecule agonists, cell-based qHTS assay (AID 1963582; active = well fitted activation curve with a large enough effect in the signal ratio in the repeat runs, not every such curve was filed as active; the % refers to the signal ratio). The procedure, abridged:
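Reporter line: p53RE-bla. Pre-incubation 5 h, 37 C, 5% CO2; compound (DMSO, pin tool) 16 h, 37 C; B/G FRET substrate 2 h RT; fluorescence intensity read.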

The target in experiment [8] is 5-hydroxytryptamine receptor 2A (Homo sapiens) (UniProt P28223). Put plainly: 5-hydroxytryptamine receptor 2A (HTR2A) small molecule antagonists, cell-based qHTS assay (AID 1963586). Note: nearly all actives have a fitted effect of over 45% in size. Note: potency is the fitted concentration of half-maximal effect. The procedure, abridged: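 Antagonist-mode intracellular calcium assay: DOI (4 nM) added after 5 min compound pre-incubation at room temperature to dye-loaded HTR2A-CHO cells. Fluorescence followed for 3 min, sampled every second.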

In experiment [9] the target is Muscarinic acetylcholine receptor M1 (Homo sapiens) (UniProt P11229). Nature of the experiment: Cholinergic receptor muscarinic 1 (CHRM1) small molecule antagonists, cell-based qHTS assay (AID 1963588). Note: nearly all actives have a fitted effect of over 40% in size. In outline:
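CHRM1-CHO calcium-flux assay, antagonist mode. Cells were seeded 18 h, dye-loaded 1 h at 37 C and given compound for 5 min at RT, then acetylcholine was added at 50nM. FDSS fluorescence was read 3 min; 15 concentrations, three runs.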

For experiment [10] the target is unchanged. Put plainly: Cholinergic receptor muscarinic 1 (CHRM1) small molecule agonists, cell-based qHTS assay (AID 1963589). Note: nearly all actives have a fitted effect of over 35% in size. In outline: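 Human M1 in stable CHO line; 18 h plating, 1 h dye load 37 C; cpd added (agonist mode); Ca2+ fluorescence kinetic read, 1 s intervals; 15 conc, 3 runs.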
The nature of experiment [11]: cAMP Responsive Elements (CRE) small molecule agonists, cell-based qHTS assay (AID 1963590). The procedure, abridged:
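HEK 293T CRE-bla, 2,000 cells/well, 18 h preincubation 37 C/5% CO2; cpds (DMSO) pinned, 3 h; LiveBLAzer B/G FRET substrate, 2 h RT.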

The target in experiment [12] is Beta-2 adrenergic receptor (Homo sapiens) (UniProt P07550). Nature of the experiment: Adrenergic beta2 receptor (ADRB2) small molecule antagonists, cell-based qHTS assay (AID 1963592). Note: series mostly up to about 92 µM; nearly all actives have a fitted effect of over 50% in size. The procedure, abridged:
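Cells (CHO, stable ADRB2 overexpression) incubated 18-20hr at 37C; compounds added from DMSO; agonist mix (1nM isoproterenol, 100uM IBMX, 25uM Ro-20-1724) added; 0.5hr RT; d2-cAMP and anti-cAMP-cryptate added; 1hr RT; 665/615 nm read.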

Experiment [13] addresses D(2) dopamine receptor (Homo sapiens) (UniProt P14416). Nature of the experiment: Dopamine D2 receptor (DRD2) small molecule antagonists, cell-based qHTS assay (AID 1963595; active = well fitted inhibition curve with a large enough effect in the signal ratio in the repeat runs, with a control signal flat; the % refers to the signal ratio). The procedure, abridged:
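HEK293 cells stably expressing DRD2 were preincubated with 0.1 mM Ro20-1724, then with compound for 10 min at room temperature. Cells were stimulated with 200 nM NKH477 plus 12 nM quinpirole for 30 min, and cAMP was read by HTRF.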

A short description of experiment [14]: p53 small molecule agonists, cell-based qHTS assay with human liver microsomes (AID 1963577). The procedure, abridged:
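p53RE-bla cells, 4,000/well, compound added after 5 h, with human liver microsomes 0.5 mg/mL and NADPH 0.5 mg/mL final; 16 h at 37 C, then LiveBLAzer 2 h RT, fluorescence.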

A short description of experiment [15]: p53 small molecule agonists, cell-based qHTS assay with rat liver microsomes (AID 1963578). The procedure, abridged:
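p53RE-bla cells, 4,000/well, pre-incubated 5 h, then given compounds plus rat liver microsomes (0.5 mg/mL final) and NADPH (0.5 mg/mL final). Incubation 16 h at 37 C; beta-lactamase reporter read by LiveBLAzer fluorescence after 2 h at room temperature.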

The nature of experiment [16]: cAMP Responsive Elements (CRE) small molecule antagonists, cell-based qHTS assay (AID 1963591; active = well fitted inhibition curve with a large enough effect in the signal ratio in the repeat runs, not every such curve was filed as active; the % refers to the signal ratio). The procedure, abridged:
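Beta-lactamase reporter read by FRET substrate (LiveBLAzer B/G) after 2 h at room temperature. CRE-bla HEK293T cells had received compound plus 0.25 uM (final) NKH477 for 3 h at 37 °C.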

Experiment [17] has as its target D(2) dopamine receptor (Homo sapiens) (UniProt P14416). Nature of the experiment: Dopamine D2 receptor (DRD2) small molecule agonists, cell-based qHTS assay (AID 1963594). Note: nearly all actives have a fitted effect of over 35% in size. The procedure, abridged: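 HEK293 cells stably expressing human DRD2, pre-treated with PDE inhibitor Ro20-1724 (0.1 mM final) and compound 10 min at room temperature, then stimulated with NKH477 (200nM […]) for 30 min. cAMP read by HTRF (665/620 nm).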

In experiment [18] the target is KiSS-1 receptor (Homo sapiens) (UniProt Q969F8). Nature of the experiment: Human kisspeptin (KISS1R) small molecule agonists, calcium flux assay in KISS1R-HEK293 cells (AID 1920064; active = well fitted activation curve with a large enough effect in the repeat runs). In outline:
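Stable human KISS1R HEK293 line; 18 h plating, 37 C/5% CO2; calcium dye 1 h 37 C; compound pin transfer; kinetic fluorescence Ex/Em 480/540, 3 min.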

Experiment [19] has as its target 5-hydroxytryptamine receptor 2A (Homo sapiens) (UniProt P28223). Put plainly: 5-hydroxytryptamine receptor 2A (HTR2A) small molecule agonists, cell-based qHTS assay (AID 1963587). Note: nearly all actives have a fitted effect of over 30% in size. Note: potency is the fitted concentration of half-maximal effect. The procedure, abridged: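 CHO cells stably expressing human HTR2A, plated 18 h, loaded with calcium dye 1 h at 37 C. Agonist mode: compounds added and intracellular calcium fluorescence recorded kinetically for 2 min at 1 sec intervals.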

The target of experiment [20] is Beta-2 adrenergic receptor (Homo sapiens) (UniProt P07550). Put plainly: Adrenergic beta2 receptor (ADRB2) small molecule agonists, cell-based qHTS assay (AID 1963593).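 Note: CHO cells stably overexpressing human ADRB2.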 In outline: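 CHO cells stably over-expressing ADRB2 were plated overnight at 37C, then dosed with compounds plus a stimulation mix containing 100uM IBMX and 25uM Ro-20-1724 for 0.5hr at room temperature. cAMP was measured by HTRF competition, 1hr.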

Records with an inconclusive call do not appear. The source made the active and inactive calls. Unless noted, calls come from the whole dose curve.

KiSS-1 receptor (Homo sapiens), sequence (Q969F8 whole entry, looked up): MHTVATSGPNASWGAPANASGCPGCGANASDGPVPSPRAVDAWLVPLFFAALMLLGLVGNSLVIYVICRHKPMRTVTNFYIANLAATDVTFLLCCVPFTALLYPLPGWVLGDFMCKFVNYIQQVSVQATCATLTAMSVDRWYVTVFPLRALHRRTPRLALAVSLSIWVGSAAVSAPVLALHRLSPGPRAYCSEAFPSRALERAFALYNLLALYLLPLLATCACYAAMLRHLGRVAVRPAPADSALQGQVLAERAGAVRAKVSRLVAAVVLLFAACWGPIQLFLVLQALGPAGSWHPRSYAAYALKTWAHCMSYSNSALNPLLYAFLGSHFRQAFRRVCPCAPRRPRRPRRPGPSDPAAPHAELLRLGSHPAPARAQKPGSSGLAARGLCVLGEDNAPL
D(2) dopamine receptor (Homo sapiens), sequence (P14416 whole entry, looked up): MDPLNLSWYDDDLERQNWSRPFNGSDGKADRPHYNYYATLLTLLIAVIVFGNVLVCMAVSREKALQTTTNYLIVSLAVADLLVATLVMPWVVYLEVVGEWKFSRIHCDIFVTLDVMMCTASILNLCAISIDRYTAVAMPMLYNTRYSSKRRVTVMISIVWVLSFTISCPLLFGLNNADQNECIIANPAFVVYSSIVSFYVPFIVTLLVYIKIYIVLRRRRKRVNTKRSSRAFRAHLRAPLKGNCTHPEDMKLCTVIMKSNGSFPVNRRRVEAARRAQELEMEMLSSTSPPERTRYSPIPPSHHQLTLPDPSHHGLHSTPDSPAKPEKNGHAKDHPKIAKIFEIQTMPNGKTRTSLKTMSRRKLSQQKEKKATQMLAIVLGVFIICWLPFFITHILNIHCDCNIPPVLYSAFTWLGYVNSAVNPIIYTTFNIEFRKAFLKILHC
5-hydroxytryptamine receptor 2A (Homo sapiens), sequence (P28223 whole entry, looked up): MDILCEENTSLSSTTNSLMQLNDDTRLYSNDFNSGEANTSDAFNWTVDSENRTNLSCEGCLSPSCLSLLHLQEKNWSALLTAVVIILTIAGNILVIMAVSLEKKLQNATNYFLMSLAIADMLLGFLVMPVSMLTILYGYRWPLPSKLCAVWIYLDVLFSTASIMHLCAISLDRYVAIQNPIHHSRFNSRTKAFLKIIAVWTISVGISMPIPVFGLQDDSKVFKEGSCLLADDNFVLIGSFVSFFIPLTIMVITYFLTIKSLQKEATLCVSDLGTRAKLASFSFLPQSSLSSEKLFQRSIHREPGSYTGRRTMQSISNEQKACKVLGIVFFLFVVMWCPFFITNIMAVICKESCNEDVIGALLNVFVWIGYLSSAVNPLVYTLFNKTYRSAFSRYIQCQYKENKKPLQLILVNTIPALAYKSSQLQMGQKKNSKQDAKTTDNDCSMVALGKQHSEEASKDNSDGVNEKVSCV
Muscarinic acetylcholine receptor M1 (Homo sapiens), sequence (P11229 whole entry, looked up): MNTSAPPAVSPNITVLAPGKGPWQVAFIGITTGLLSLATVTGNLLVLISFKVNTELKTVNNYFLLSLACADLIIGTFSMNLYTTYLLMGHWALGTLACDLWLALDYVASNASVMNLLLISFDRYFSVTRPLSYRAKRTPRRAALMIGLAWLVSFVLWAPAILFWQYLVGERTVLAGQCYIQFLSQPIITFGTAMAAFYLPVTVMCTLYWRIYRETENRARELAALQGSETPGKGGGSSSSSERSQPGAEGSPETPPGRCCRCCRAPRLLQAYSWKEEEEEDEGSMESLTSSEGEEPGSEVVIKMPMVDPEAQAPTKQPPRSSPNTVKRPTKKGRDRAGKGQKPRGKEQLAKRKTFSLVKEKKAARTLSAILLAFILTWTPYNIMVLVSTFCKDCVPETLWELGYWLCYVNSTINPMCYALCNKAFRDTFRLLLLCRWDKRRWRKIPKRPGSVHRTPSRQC
Gonadotropin-releasing hormone receptor (Homo sapiens), sequence (P30968 whole entry, looked up): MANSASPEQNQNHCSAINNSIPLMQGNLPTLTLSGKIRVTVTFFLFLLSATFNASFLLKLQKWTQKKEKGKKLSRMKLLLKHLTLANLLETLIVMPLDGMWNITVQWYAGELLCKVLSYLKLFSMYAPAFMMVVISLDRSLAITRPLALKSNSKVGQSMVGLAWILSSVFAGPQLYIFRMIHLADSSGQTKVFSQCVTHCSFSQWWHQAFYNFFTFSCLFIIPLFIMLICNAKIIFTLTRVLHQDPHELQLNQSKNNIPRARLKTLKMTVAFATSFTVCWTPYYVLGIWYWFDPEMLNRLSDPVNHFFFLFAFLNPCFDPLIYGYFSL
Beta-2 adrenergic receptor (Homo sapiens), sequence (P07550 whole entry, looked up): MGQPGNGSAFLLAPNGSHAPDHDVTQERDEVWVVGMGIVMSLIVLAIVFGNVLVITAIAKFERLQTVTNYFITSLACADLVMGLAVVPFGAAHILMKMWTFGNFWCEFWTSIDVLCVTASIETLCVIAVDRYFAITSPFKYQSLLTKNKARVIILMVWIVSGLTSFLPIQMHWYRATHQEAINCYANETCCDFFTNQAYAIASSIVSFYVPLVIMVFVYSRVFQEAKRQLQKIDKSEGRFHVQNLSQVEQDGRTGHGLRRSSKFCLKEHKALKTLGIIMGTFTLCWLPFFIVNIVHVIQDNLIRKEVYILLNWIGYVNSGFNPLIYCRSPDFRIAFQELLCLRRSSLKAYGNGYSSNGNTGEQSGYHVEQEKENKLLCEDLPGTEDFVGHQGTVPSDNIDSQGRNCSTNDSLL

For `COC(=O)C(C)N(C(=O)c1ccco1)c1c(C)cccc1C` (stereo not given), the Potency entry in experiment [1], in experiment [2], in experiment [3], in experiment [4], in [5] and in [6] was “inactive” in each case. In addition, the Potency entry in experiment [7], in experiment [8], in experiment [9], in experiment [10], in experiment [11] and in experiment [12] was “inactive” in each case. For the same compound, in experiment [13], the Potency entry is “inactive”.

As for `Clc1ccccc1N1CCNCC1`, the Potency result in [1], in experiment [2], in experiment [3], in experiment [14], in experiment [15] and in [4] was “inactive” each time. For the same compound, the Potency result in experiment [5], in experiment [7], in experiment [9], in experiment [10], in [11] and in experiment [16] was “inactive” in each case. Further, in experiment [17], the Potency result was “inactive”. In experiment [8], the Potency was 1.16 µM (active).

With `O=[N+]([O-])O.O=[N+]([O-])O.[Cd]`, the Potency result in experiment [2], in experiment [18], in experiment [3], in experiment [4], in experiment [5] and in [6] was “inactive” each time. The Potency result in [9], in experiment [10], in experiment [11], in experiment [12] and in [17] was “inactive” throughout. Also, the Potency in experiment [19] was 38.9 µM (active).

For `S=C=NCCc1ccccc1`, in experiment [1], the Potency is 43.4 µM (active). The Potency result in [3], in experiment [14], in experiment [4], in [5], in experiment [7] and in experiment [8] was “inactive” throughout. Also, the Potency result in experiment [19], in [9], in experiment [16], in experiment [12], in [20] and in experiment [13] was “inactive” each time.

For the compound `CC(C)CCCCCCCOP(=O)(Oc1ccccc1)Oc1ccccc1`, the Potency entry in experiment [2], in experiment [18], in [3], in [4], in [5] and in [6] was “inactive” each time. Moreover, the Potency result in [19], in experiment [10], in experiment [16], in experiment [12], in [17] and in experiment [13] was “inactive” in each case.

As for `CCCCC(=O)Cl`, the Potency result in experiment [2], in [18], in experiment [3], in experiment [14], in [15] and in experiment [4] was “inactive” throughout. The Potency result in [5], in [7], in experiment [8], in experiment [9], in experiment [10] and in experiment [11] was “inactive” in each case. For the same compound, the Potency entry in experiment [16], in experiment [12], in [20], in experiment [17] and in [13] was “inactive” throughout.

For the compound `N#CC(C#N)=C(C#N)C#N`, the Potency entry in experiment [2], in experiment [18], in experiment [3], in experiment [14], in [15] and in experiment [4] was “inactive” throughout. Also, the Potency result in [5], in experiment [6], in [7], in experiment [8], in [19] and in experiment [9] was “inactive” throughout. Moreover, the Potency entry in [10], in experiment [11], in experiment [16], in experiment [12] and in [17] was “inactive” throughout.

For the compound `CCNc1nc(NC(C)C(C)C)nc(SC)n1` (stereo not given), the Potency entry in experiment [2], in [18], in [3], in experiment [4], in experiment [5] and in experiment [6] was “inactive” in each case. In addition, the Potency entry in experiment [8], in experiment [9], in experiment [16], in experiment [12], in experiment [17] and in [13] was “inactive” in each case.

Values taken from PubChem BioAssay (Tox21).
